Consider 34 compounds from PubChem BioAssay (NCATS).

Results filed as inconclusive are left out. Where a call stands in place of a potency, no number is given. Activity calls are given as the source filed them. Calls follow the shape of the dose curve; as a rule, active = well fitted cell-killing curve with a large enough effect; inconclusive = small, poorly fitted or top-dose-only effect, or effect the other way; inactive = flat fitted curve, though single readings scatter.
Potency is read from the fitted curve at half-maximal effect.

The assay can be described thus: S16 Schwann cell viability assay (CellTiter-Glo assay) (AID 624031). Also: nearly all actives have a fitted effect of over 70% in size. As to conditions: S16 rat Schwann cells viability, 24 h; series mostly up to 57.5 µM. In short, it runs like this:
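Concentration-effect curves come from CellTiter-Glo luminescence of S16 rat Schwann cells after 24 h compound exposure. Each reading was normalized to DMSO wells (0%) and wells without cells, and curves were ranked by r2 and response magnitude.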
With `CC(=O)N[C@@H](CCC(=O)O)C(=O)O`, the Potency entry was “inactive”.
For `N#CCC(=O)NN` the value was “inactive”.
With `CCC(C(=O)OCCOCCN(CC)CC)c1ccccc1` (centres undefined) the entry was “inactive”; with `OCc1ccccn1`, “inactive”.
For `CCOC(=O)c1c(N)sc2c1CCN(Cc1ccccc1)C2` the value was “inactive”; for `CCN(CC)CCNC(=O)COc1ccc(OC)cc1`, “inactive”.
Turning to `CCCCCCCCNC(C)C(O)c1ccc(SC(C)C)cc1` (centres undefined), the Potency was 14.4 µM (active).
For `O=C(O)c1ccc(S(=O)(=O)N(Cl)Cl)cc1` the value was “inactive”; for `Cc1cccc(C)c1NC(=O)c1ccccc1C(=O)O`, “inactive”; for `COc1ccc(CCN(C)CCCN2CCc3cc(OC)c(OC)cc3CC2=O)cc1OC`, “inactive”.
For `CC(=O)Oc1ccc(C)cc1`, the Potency entry is “inactive”.
Regarding `C[N+]1(C)CCC(=C(c2ccccc2)c2ccccc2)CC1`, the Potency result was “inactive”.
Turning to `CC(=O)NC(=O)c1ccccc1O`, the Potency entry is “inactive”.
For `Cc1cc(NS(=O)(=O)c2ccc(N)cc2)nc(C)n1` the value was “inactive”; for `CC(C)CCCC(C)N` (centres undefined), “inactive”; for `FC1(F)C(F)(F)C(F)(F)C2(F)C(F)(F)C(F)(F)C(F)(F)C(F)(F)C2(F)C1(F)F` (centres undefined), “inactive”.
With `Cc1ccc(S(=O)(=O)NC(=O)NC2CCCC2)cc1` the entry was “inactive”; with `CCCc1ncc(C[n+]2ccccc2C)c(N)n1`, “inactive”.
As for `CC(=O)Nc1ccc(S(=O)(=O)Nc2ccc([N+](=O)[O-])cc2)cc1`, the Potency entry was “inactive”.
For `CN1CCN(c2c(F)cc3c(=O)c(C(=O)O)cn4c3c2SCC4)CC1` the value was “inactive”; for `CN(C)C(=O)Nc1ccc(Cl)c(Cl)c1`, “inactive”.
For `CC[N+](C)(CC)CCOC(=O)C(O)(c1ccccc1)C1CCCCC1` (centres undefined), the Potency result is “inactive”.
For `CNCCc1ccccn1`, the Potency result was “inactive”.
With `COc1ccc(CN(CCN(C)C)c2ncccn2)cc1` the entry was “inactive”; with `CC(C)(C)NC[C@H](O)COc1cccc2c1CCCC2=O`, “inactive”; with `Cc1cccc(C)c1NC(=O)CN1CCCCCC1`, “inactive”.
`OC1C(O)C(O)C(O)C(O)C1O` (centres undefined): the Potency result was “inactive”.
For the compound `CC(=O)Nc1ccc(OC(=O)c2ccccc2OC(C)=O)cc1`, the Potency result is “inactive”.
`CC(=O)Nc1ccc(OCC(O)CNC(C)C)cc1` (centres undefined): the Potency entry was “inactive”.
For `NS(=O)(=O)c1ccc(Cl)c(S(N)(=O)=O)c1`, the Potency result is “inactive”.
Regarding `COc1cc(NS(=O)(=O)c2ccc(N)cc2)ncn1`, the Potency entry was “inactive”.
Turning to `CC(=O)OCC(=O)[C@H]1CC[C@H]2[C@@H]3CCC4=CC(=O)CC[C@]4(C)[C@H]3CC[C@]12C`, the Potency entry was “inactive”.
As for `Cc1nc(-c2ccc(Cl)cc2)oc1COC(C)(C)C(=O)O`, the Potency result was “inactive”.
With `N=C(N)N1CCc2ccccc2C1` the entry was “inactive”.
